In the OligoGym collection:

Key:
Assay in all cases: pooled miR-30 sensor sort-seq; sequence = guide strand
Conditions in all cases: shRNA
AGAP3 = molecular target: AGAP3
AGPAT6 = molecular target: AGPAT6
AGBL5 = molecular target: AGBL5
AKR1C4 = molecular target: AKR1C4
ANXA11 = molecular target: ANXA11
ANKRD53 = molecular target: ANKRD53
ANTXR1 = molecular target: ANTXR1
ANXA5 = molecular target: ANXA5
AP4S1 = molecular target: AP4S1
APLNR = molecular target: APLNR
AP4E1 = molecular target: AP4E1
AP3B1 = molecular target: AP3B1
Also: reference of the scale not given here.

## ATTGGGTGCATCGCAGTCGATA
AGAP3
  sensor-assay potency score (higher = more potent): -1.38

## AAGATGATCACATCGATCGGTG
AGPAT6
  sensor-assay potency score (higher = more potent): -0.372

## TTGTAGATTGCAACACGGCCGC
AGBL5
  sensor-assay potency score (higher = more potent): -0.607

## TTCCCTGGCACTTTCACCGTTG
AGAP3
  sensor-assay potency score (higher = more potent): -0.316

## TCGCAGTCGATACAAAAGCTGT
AGAP3
  sensor-assay potency score (higher = more potent): -1.8

## TTTGGTGACCTCTACAGCTCTG
AKR1C4
  sensor-assay potency score (higher = more potent): 0.239

## TCTAGGACGGTGAATCTCGGGG
ANXA11
  sensor-assay potency score (higher = more potent): -0.586

## TTGACCTTGATACTCAATCAGG
ANKRD53
  sensor-assay potency score (higher = more potent): -0.673

## TTCTCATTGAGTGTGACCGAGT
ANTXR1
  sensor-assay potency score (higher = more potent): -0.633

## TTGGAGAGTACCACTTCCGGGG
ANTXR1
  sensor-assay potency score (higher = more potent): -0.563

## TCTGATGTCCAGGAGGTCGGTC
ANXA11
  sensor-assay potency score (higher = more potent): -0.593

## TTAGAAACAGACATTCTTTTGG
ANXA11
  sensor-assay potency score (higher = more potent): 0.574

## TTGAACTGCCCCGCATAGGTGG
ANXA11
  sensor-assay potency score (higher = more potent): -0.724

## TATTTTAGCAGCAAGAGGCTGT
ANXA11
  sensor-assay potency score (higher = more potent): 0.315

## TGTCTCTACACTGTGAGCCTGG
ANTXR1
  sensor-assay potency score (higher = more potent): -0.327

## TAGGATCTGCTGCCGCTGCTTG
ANXA11
  sensor-assay potency score (higher = more potent): -0.946

## TTTCATTTGTTCCAGCTCCCTT
ANXA5
  sensor-assay potency score (higher = more potent): -0.639

## TTGAAAACTGCTACCAGGTGGG
ANXA11
  sensor-assay potency score (higher = more potent): -0.0336

## TTGAACTTGGACTCGTCTGTTC
ANXA11
  sensor-assay potency score (higher = more potent): -0.177

## TAAAGTGAGTGAATGAAGCTGG
ANTXR1
  sensor-assay potency score (higher = more potent): 0.662

## TCATTGATCTTGAAGCTGCAGA
ANTXR1
  sensor-assay potency score (higher = more potent): -0.552

## TTATATTCTGCCTTGTTCCAGA
ANTXR1
  sensor-assay potency score (higher = more potent): -0.0343

## TTGTATACACACACATGCCTTA
ANTXR1
  sensor-assay potency score (higher = more potent): -0.352

## TTGCTTGGTATTGGAGACCAGA
ANKRD53
  sensor-assay potency score (higher = more potent): -0.812

## ATACTCTGATCTGATGTCCAGG
ANXA11
  sensor-assay potency score (higher = more potent): -0.494

## TAAATGTCAAAGAGGACTGGGG
ANXA11
  sensor-assay potency score (higher = more potent): -0.276

## TCGTGGTACAGCGACTTGCCGT
ANXA11
  sensor-assay potency score (higher = more potent): -1.23

## TTGATAATCACAGTGCAGCAGA
ANTXR1
  sensor-assay potency score (higher = more potent): -0.3

## TATACTCTGATCTGATGTCCAG
ANXA11
  sensor-assay potency score (higher = more potent): -0.656

## TTGAGTTTCTTACCACACCAGG
ANTXR1
  sensor-assay potency score (higher = more potent): -1.02

## TTATTGATTAAACAGATCCAGA
ANTXR1
  sensor-assay potency score (higher = more potent): -1.04

## TAGATTTCACAACAGCAAGGAG
ANXA5
  sensor-assay potency score (higher = more potent): -0.538

## TTTTCCATCAGTAAACACCTGC
ANTXR1
  sensor-assay potency score (higher = more potent): 0.177

## TATCTCATAAATGTCAAAGAGG
ANXA11
  sensor-assay potency score (higher = more potent): -1.14

## TTCATCAGTGCCAACCCCCTTG
ANXA11
  sensor-assay potency score (higher = more potent): 0.00983

## TTTGATCAAATCCTTGCCGTAA
ANXA11
  sensor-assay potency score (higher = more potent): -0.559

## TTCAACTTGAGCTTCATCAATT
ANXA5
  sensor-assay potency score (higher = more potent): -0.586

## ATCTTCAGCAGAATCTTCCGGT
ANXA11
  sensor-assay potency score (higher = more potent): 0.075

## TTCTGCTTTGTAGGCTCTGTTT
ANXA11
  sensor-assay potency score (higher = more potent): -1.4

## AAACTTGTACTCCTCTACCAGG
ANKRD53
  sensor-assay potency score (higher = more potent): -1.13

## TTGGACTCCGCGTCAGTCCAGG
ANKRD53
  sensor-assay potency score (higher = more potent): -1.11

## TATTCTTGAGACATTTCACCAC
ANXA11
  sensor-assay potency score (higher = more potent): 0.412

## ATGCTCTTCTCAATGTCCCGGC
ANXA11
  sensor-assay potency score (higher = more potent): -0.72

## TCTTGAGACATTTCACCACGGC
ANXA11
  sensor-assay potency score (higher = more potent): -0.11

## TCCGCTTATACTCTGATCTGAT
ANXA11
  sensor-assay potency score (higher = more potent): -0.656

## TTTAATTCTCGGATGTGCTCAT
ANXA11
  sensor-assay potency score (higher = more potent): 0.906

## TTGAATGATGAACTGTCTGGAG
AP4S1
  sensor-assay potency score (higher = more potent): 0.198

## TACAGCGTCTTCACCAGGTGGT
APLNR
  sensor-assay potency score (higher = more potent): 0.0282

## TTCATTATTACAGACTTCCATA
AP4E1
  sensor-assay potency score (higher = more potent): -0.778

## TACAACTGTATTCACAAGGAGA
AP4E1
  sensor-assay potency score (higher = more potent): -0.841

## TATCTGCTGACACACAGCCCAC
APLNR
  sensor-assay potency score (higher = more potent): -1.74

## TTTTCTTCGTACAATCTCCTTA
AP4E1
  sensor-assay potency score (higher = more potent): 0.18

## AAGTACAACACACACAGACAAG
APLNR
  sensor-assay potency score (higher = more potent): -1.41

## TTTCTTTATACCTTCCAGCTTC
AP4E1
  sensor-assay potency score (higher = more potent): -0.271

## TAAATAGCCATCTCGTTCTCAG
AP4S1
  sensor-assay potency score (higher = more potent): -0.314

## TACATTAATTCACTTGTCCTTT
AP4E1
  sensor-assay potency score (higher = more potent): -0.311

## TTTGAATTGACATAGTTGCTAT
AP3B1
  sensor-assay potency score (higher = more potent): -0.399

## TATAAGTACAACACACACAGAC
APLNR
  sensor-assay potency score (higher = more potent): 0.501

## TAGCTGGCTGACTTCTCCCCAC
APLNR
  sensor-assay potency score (higher = more potent): -0.754

## TAATTTTTCTTCTTCGTGCTTG
AP4E1
  sensor-assay potency score (higher = more potent): 0.244

## TTAGAAAGTCGAGTCTGCCCTT
AP4S1
  sensor-assay potency score (higher = more potent): 0.201

## TGAATGATGAACTGTCTGGAGA
AP4S1
  sensor-assay potency score (higher = more potent): -0.912

## TAACTTGAAGAAATCTCTGTGG
AP4E1
  sensor-assay potency score (higher = more potent): 0.558

## TTCATAAATAGCCATCTCGTTC
AP4S1
  sensor-assay potency score (higher = more potent): -1.14

## ATTAACTCCAACCACAATGAAG
AP4S1
  sensor-assay potency score (higher = more potent): -1.9

## TTCACTTTCATAGTCCTCCAAG
APLNR
  sensor-assay potency score (higher = more potent): -0.567

## AAGAACTTGAGATTGATCCTTT
AP4E1
  sensor-assay potency score (higher = more potent): 0.655

## TTATATTCAATGAAAGAGCATT
AP4S1
  sensor-assay potency score (higher = more potent): -1.02

## TTTGAATGATGAACTGTCTGGA
AP4S1
  sensor-assay potency score (higher = more potent): 0.922

## TGTACTCACACTCAGACTGGTT
APLNR
  sensor-assay potency score (higher = more potent): -1.04

## TATATCAGCTTAAAATCCTTAT
AP4S1
  sensor-assay potency score (higher = more potent): -0.456

## TTCTCGTGCATCTGTTCTCCAC
APLNR
  sensor-assay potency score (higher = more potent): -0.937

## TATTTGTCTCTTTCAGTCCTGT
AP4E1
  sensor-assay potency score (higher = more potent): -0.0122

## TAGAAAGTCGAGTCTGCCCTTG
AP4S1
  sensor-assay potency score (higher = more potent): -0.4

## TTTCAGACTACTCAGTTCCTGC
AP4E1
  sensor-assay potency score (higher = more potent): -0.633

## AGTCTGTGTACTCACACTCAGA
APLNR
  sensor-assay potency score (higher = more potent): -2.07

## TAAATCAAGAAAACATTCCGGA
AP4S1
  sensor-assay potency score (higher = more potent): 0.763

## TGGATTTCTCGTGCATCTGTTC
APLNR
  sensor-assay potency score (higher = more potent): -1.45

## TTCATTGTCTGAATAAACCATG
AP4E1
  sensor-assay potency score (higher = more potent): -0.705

## TTTTACTGCGTCCAGACTCAGG
APLNR
  sensor-assay potency score (higher = more potent): -1.25

## TTGTTCATTGGATCGAGAGAGA
AP4S1
  sensor-assay potency score (higher = more potent): -1.06

## TAAAGAAGCATCTACCACCAAG
AP4E1
  sensor-assay potency score (higher = more potent): -0.753

## TTGACGAAGATGAGGTAGCTGC
APLNR
  sensor-assay potency score (higher = more potent): -0.686

## AAACACGGTCCAGAGCACCAGA
APLNR
  sensor-assay potency score (higher = more potent): -0.76
